# Reference: PubChem BioAssay (EPA / NIEHS)
# Results filed as inconclusive are left out. Active and inactive are the calls of the source. Rule for the calls: active = hit-call score of the fitted dose curve at least 0.9, where 1 is the maximum; inconclusive = response in the unintended direction; inactive = score below 0.9.
# Biological target: human Peroxisome Proliferator-activated Receptor alpha (PPARa), PPARA (gene 5465) (UniProt Q07869)
# Experiment: ATG_PPARa_TRANS: Attagene TRANS-FACTORIAL HepG2 Assay for human Peroxisome Proliferator-activated Receptor alpha (PPARa) (AID 2283001);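 for AC50: potency for gain of reporter signal over DMSO so agonist or activator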
# Protocol: ATG_TRANS is a cell-based, multiplexed-readout assay that uses HepG2, a human liver cell line, with measurements taken at 24 hours after chemical dosing in a 24-well plate.ATG_PPARa_TRANS is one of 30 assay component(s) measured or calculated from the ATG_TRANS assay. It is designed to make measurements of mRNA induction, a form of inducible reporter, as detected with fluorescence intensity signals by Reverse transcription polymerase chain reaction (RT-PCR) and Capillary electrophoresis technology.Data from the assay component ATG_PPARa_TRANS was analyzed into 1 assay endpoint. This assay endpoint, ATG_PPARa_TRANS, was analyzed in the positive analysis fitting direction relative to DMSO as the negative control and baseline of activity. Using a type of inducible reporter, measures of mRNA for gain-of-signal activity can be used to understand the reporter gene at the transcription factor-level as they relate to the gene PPARA. Furthermore, this assay endpoint can be referred to as a primary readout, because this assay has produced multiple assay endpoints where this one serves a reporter gene function. To generalize the intended target to other relatable targets, this assay endpoint is annotated to the nuclear receptor intended target family, where the subfamily is non-steroidal.
# Human liver HepG2 cells are transiently transfected with multiple reporter transcription units (MRTUs) in 6-well plates using FuGene 6 reagent (Roche; 3 ml FuGene/1 mg DNA). The MRTU constructs are regulated by a cis-regulating element (promoter). […] A major difference between the CIS and TRANS system is that in CIS activities of endogenous TFs are measured, whereas the TRANS assay evaluates changes in activities of exogenous, chimeric NR-Gal4 proteins. […] At the end of 24 hour incubation, total RNA was isolated using TriZol reagent (Invitrogen). The isolated RNA is then reverse-transcribed using oligo(dT) primer and Mo-MLV reverse transcriptase (Invitrogen) with DNAse I (Ambion) treatment for 30 min. The one-tenth of the produced cDNA was amplified by PCR using Taq DNA polymerase (Invitrogen) and two reporter sequence-specific primers. The PCR products were fluorescently labeled by primer extension with 6-arboxyfluorescein (6-FAM) 5'-labeled reporter sequence-specific primer (2 min at 95 C, 20 s at 68 C and 10 min at 72 C) and these products were digested with 5U of HpaI (New England Biolabs) for 2h at 37 C. The fragments were purified using Qiaquick PCR columns (Qiagen), analyzed on an ABI 3130xL genetic analyzer (Applied Biosystems) with peak positions identified by using a set of X-rhodamine (ROX)-labeled MapMarker1000 molecular weight standards (BioVentures). The raw capillary electrophoresis data was processed using Attagraph software (Attagene).
# Chain of human Peroxisome Proliferator-activated Receptor alpha (PPARa), PPARA (gene 5465) (Q07869 whole entry, looked up): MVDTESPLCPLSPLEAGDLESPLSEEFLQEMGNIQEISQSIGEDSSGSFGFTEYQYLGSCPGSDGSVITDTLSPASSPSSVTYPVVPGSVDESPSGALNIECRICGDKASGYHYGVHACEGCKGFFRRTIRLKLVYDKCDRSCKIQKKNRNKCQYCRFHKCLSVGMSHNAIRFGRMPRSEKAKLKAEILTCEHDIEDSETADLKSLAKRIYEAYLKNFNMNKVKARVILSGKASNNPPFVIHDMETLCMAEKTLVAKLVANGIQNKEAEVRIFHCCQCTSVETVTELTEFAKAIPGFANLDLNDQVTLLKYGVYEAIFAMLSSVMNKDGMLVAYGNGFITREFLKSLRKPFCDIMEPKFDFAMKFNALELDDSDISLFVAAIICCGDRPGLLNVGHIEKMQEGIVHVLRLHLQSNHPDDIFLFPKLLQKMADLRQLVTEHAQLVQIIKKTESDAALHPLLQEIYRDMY
SMILES,outcome,AC50
CCCCCCCCCCCCCC(=O)OC(C)C,inactive,
Cc1ccc2c(c1)CCCN2,inactive,
CCCCCCCCCCCCCCCCCCOS(=O)(=O)O,,27.4 µM (active)
CCOC(=O)/C=C\C(=O)OCC,,49.6 µM (active)
CCC1COC(=O)O1 (stereo not given),inactive,
CCCCCCCCCCCC(=O)OCC,inactive,
C=CC(C)(CCC=C(C)C)OC(=O)C=Cc1ccccc1 (stereo not given),inactive,
CC(CC=O)CC(C)(C)C (stereo not given),inactive,
CCN1CN(CC)CN(CC)C1,inactive,
CC1(C)CC(O)CC(C)(C)N1[O],inactive,
COc1ccc(C(=O)/C(Br)=C\C(=O)O)cc1,inactive,
CO[Si](CCCS)(OC)OC,inactive,
CCCCC/C=C\C/C=C\CCCCCCCC(=O)O,,28.9 µM (active)
Cc1c(C(=O)c2c[nH]n(C)c2=O)ccc(S(C)(=O)=O)c1C1=NOCC1,inactive,
O=C(C=Cc1ccccc1)OCCc1ccccc1,inactive,
c1ccc2c(c1)[nH]c1ccccc12,inactive,
CC(C)c1ccc2ncccc2c1,inactive,
CC(CCC(=O)O)(c1ccc(O)cc1)c1ccc(O)cc1,inactive,
CCOC(=O)C1=NN(c2ccc(Cl)cc2Cl)C(C)(C(=O)OCC)C1 (stereo not given),inactive,
O=C(Oc1ccccc1)c1ccccc1C(=O)Oc1ccccc1,inactive,

SMILES,outcome,AC50
CC(=O)OC1CCCCC1C(C)(C)C (stereo not given),inactive,
CCCSSCCC,inactive,
CC(C)[N+](C)(CCOC(=O)C1c2ccccc2Oc2ccccc21)C(C)C,inactive,
O=C(O)CC(C(=O)O)S(=O)(=O)O (stereo not given),inactive,
CCCCCC1=CCCC1=O,inactive,
C=C(C)C(=O)OCC(O)COc1ccc(C(C)(C)c2ccc(OCC(O)COC(=O)C(=C)C)cc2)cc1 (stereo not given),inactive,
Cc1ccccc1CCO,inactive,
COC(=O)C=Cc1ccccc1,inactive,
CCCC(C)C(=O)OCC (stereo not given),inactive,
Nc1nc(N)nc(-c2ccccc2)n1,inactive,
Clc1cc(Cl)c(Cl)c(Cl)c1Cl,inactive,
CCCCCCCC(=O)OCC(COC(=O)CCCCCCC)OC(=O)CCCCCCC,inactive,
O=C(O)C1CCC(C(=O)O)CC1 (stereo not given),inactive,
O=C(O)/C=C/c1ccccc1,inactive,
CCN(CC)c1cccc(C)c1,inactive,
Oc1ccccc1Cc1ccccc1O,inactive,
C=CC(=O)OCCCCCCOC(=O)C=C,inactive,
CCCCCCCOC(=O)c1ccc(O)cc1,inactive,
C=CC(=O)OCCCCCCCC(C)C,inactive,
C=CCNCC=C,inactive,
